This is an account of results in the antibiotic and cytotoxicity screens of Wong et al. (2023).

The structures appear in SMILES notation. Among all 39,000 compounds or so, about 1,500 (3.8%) were called active. Many of the other results were omitted from the sample, so actives are more common in it than they were.

The subject of this assay is HSkMC (human skeletal muscle cells). Kind of assay: cytotoxicity call (relative viability < 0.9). The following applies: 10 µM.
For `Cc1cc(C)c(C)c(C(=O)O)c1C`, the cytotoxicity call is “inactive”. For the compound `C[C@@H]1CN([C@H](C)CO)S(=O)(=O)c2ccc(Br)cc2O[C@@H]1CN(C)S(=O)(=O)c1ccc(F)cc1`, the cytotoxicity call was “inactive”. As for `CCCCc1oc2ccc(NS(C)(=O)=O)cc2c1C(=O)c1ccc(OCCCN(CCCC)CCCC)cc1.Cl`, the cytotoxicity call was “active”. The result for `C[C@@H]1CCCCO[C@@H](CN(C)Cc2ccc(C(F)(F)F)cc2)[C@H](C)CN([C@H](C)CO)C(=O)c2cc(NC(=O)NC3CCCCC3)ccc2O1` reads “inactive”; that for `C[C@H]1CN([C@@H](C)CO)C(=O)Cc2cc(NC(=O)Nc3ccc4c(c3)OCO4)ccc2O[C@@H]1CN(C)C(=O)Nc1cccc2ccccc12`, “inactive”; that for `Cl.Cl.O=C1c2c(O)ccc(O)c2C(=O)c2c(NCCNCCO)ccc(NCCNCCO)c21`, “active”. For the compound `C[C@@H]1CN([C@H](C)CO)C(=O)c2cccc(NC(=O)Nc3ccc(C(F)(F)F)cc3)c2O[C@@H]1CN(C)Cc1ccc(-c2ccccc2)cc1`, the cytotoxicity call was “active”. As for `COC(=O)C[C@H]1CC[C@@H]2[C@H](COC[C@@H](O)CN2S(=O)(=O)c2ccc(F)cc2)O1`, the cytotoxicity call was “inactive”. In the case of `Nc1ccc(NC(=O)CCN2CCOCC2)cc1`, the cytotoxicity call was “inactive”.

Turning to `C[C@@H]1CCCCO[C@H](CN(C)C(=O)NC2CCCCC2)[C@H](C)CN([C@H](C)CO)C(=O)c2cc(NC(=O)NC3CCCCC3)ccc2O1`, the cytotoxicity call was “inactive”. Consider `C[C@H](CO)N1C[C@H](C)[C@@H](CN(C)S(=O)(=O)c2ccc(F)cc2)Oc2ccc(NS(=O)(=O)c3ccc(F)cc3)cc2CC1=O`, for which the cytotoxicity call is “inactive”. As for `Cc1noc(C)c1S(=O)(=O)N(C)C[C@H]1Oc2ccc(NS(=O)(=O)c3cn(C)cn3)cc2CC(=O)N([C@@H](C)CO)C[C@@H]1C`, the cytotoxicity call was “inactive”. As for `C[C@@H]1CN([C@H](C)CO)C(=O)c2cc(NS(C)(=O)=O)ccc2O[C@@H](C)CCCCO[C@H]1CN(C)S(=O)(=O)c1cccs1`, the cytotoxicity call was “inactive”. With `O=C(NCc1csnn1)c1csnn1`, the cytotoxicity call was “inactive”. For `C[C@H]1CN([C@@H](C)CO)C(=O)c2c(c3ccccc3n2C)-c2ccccc2CO[C@@H]1CN(C)Cc1ccccc1C(F)(F)F`, the cytotoxicity call is “active”. As to `C[C@H](CO)N1C[C@H](C)[C@@H](CN(C)C(=O)Nc2cc(F)ccc2F)Oc2cc(/C=C/c3ccccc3)ccc2S1(=O)=O`, the cytotoxicity call was “inactive”. Regarding `COc1ccc(CN(C)C[C@@H]2OCCCC[C@H](C)Oc3ccc(NC(=O)Nc4ccc(F)cc4)cc3C(=O)N([C@@H](C)CO)C[C@@H]2C)cc1`, the cytotoxicity call is “inactive”. Next, `COc1ccc(CN(C)C[C@@H]2OCCCC[C@H](C)Oc3ccc(NC(=O)CCC(F)(F)F)cc3C(=O)N([C@@H](C)CO)C[C@H]2C)cc1`: “inactive”; `C[C@@H]1CN([C@H](C)CO)C(=O)c2cc(N(C)C)ccc2O[C@@H](C)CCCCO[C@H]1CN(C)C(=O)Nc1cccc2ccccc12`: “inactive”. Turning to `CC(=O)O[C@H]1CC(C)(C)C[C@H]2[C@]13CO[C@@]21CC[C@@H]2[C@@]4(C)CC[C@H](O[C@@H]5O[C@H](C(=O)O)[C@@H](O)[C@H](O[C@@H]6O[C@H](CO)[C@H](O)[C@H](O)[C@H]6O[C@@H]6O[C@@H](C)[C@H](O)[C@@H](O)[C@H]6O)[C@H]5O[C@@H]5O[C@H](CO)[C@@H](O)[C@H](O)[C@H]5O)C(C)(C)[C@@H]4CC[C@@]2(C)[C@]1(C)C[C@H]3O`, the cytotoxicity call is “inactive”. The result for `CCCCCCCCCCCCCCCCCCCC(=O)N[C@H]1CC[C@@]2(C)[C@@H](C1)C[C@@H](O)[C@@H]1[C@@H]2C[C@H](O)[C@]2(C)[C@@H]([C@H](C)CCC(=O)O)CC[C@@H]12` reads “active”; that for `C=CCC[C@@H](Cc1ccc(F)cc1)C(=O)OC[C@@H](Cc1c[nH]c2ccccc12)NC(=O)[C@H](CC=C)CC(=O)N[C@@H](CO)Cc1ccccc1`, “inactive”. As to `COc1ccc(S(=O)(=O)N(C)C[C@@H]2Oc3cc(C4=CCCC4)ccc3S(=O)(=O)N([C@H](C)CO)C[C@@H]2C)cc1`, the cytotoxicity call was “inactive”.

As to `C[C@H](CO)N1C[C@H](C)[C@H](CN(C)CC2CC2)OCCCC[C@H](C)Oc2ccc(NC(=O)Nc3ccccc3)cc2C1=O`, the cytotoxicity call is “inactive”. The result for `COc1ccc(NC(=O)N(C)C[C@H]2OCCCC[C@H](C)Oc3ccc(NC(=O)c4ccccc4)cc3C(=O)N([C@H](C)CO)C[C@H]2C)cc1` reads “inactive”. With `C[C@H]1CN([C@@H](C)CO)C(=O)Cc2cc(NC(=O)C3CCCCC3)ccc2O[C@@H]1CN(C)Cc1ccc(-c2ccccc2)cc1`, the cytotoxicity call was “inactive”.

As to `COC(=O)CSc1nc(=O)c(C)n[nH]1`, the cytotoxicity call was “inactive”. As for `C[C@H]1CN([C@@H](C)CO)C(=O)c2cc(NC(=O)Nc3cccc4ccccc34)ccc2O[C@@H]1CN(C)S(=O)(=O)c1cccs1`, the cytotoxicity call was “inactive”. Take `O=C(C[C@@H]1CC=CC[C@H](NC(=O)OCC2c3ccccc3-c3ccccc32)C(=O)OC[C@H](Cc2ccccc2)NC1=O)N[C@H](CO)Cc1ccccc1`: the cytotoxicity call was “inactive”. On to `C[C@@H]1CCCCO[C@@H](CN(C)C(=O)c2ccccc2)[C@@H](C)CN([C@H](C)CO)C(=O)c2cc(NC(=O)Nc3ccc(F)cc3)ccc2O1`, for which the cytotoxicity call was “inactive”. `C[C@@H]1CCCCO[C@H](CN(C)C(=O)Nc2ccccc2)[C@@H](C)CN([C@H](C)CO)C(=O)c2cc(NC(=O)c3ccncc3)ccc2O1`: the cytotoxicity call is “inactive”. On to `C[C@H]1CN([C@@H](C)CO)C(=O)c2cc(NC(=O)Cc3cn(C)c4ccccc34)ccc2O[C@@H]1CN(C)S(C)(=O)=O`, for which the cytotoxicity call is “inactive”. `C[C@H](CO)N1C[C@H](C)[C@H](CN(C)Cc2ccc(-c3ccccc3)cc2)Oc2ccc(NC(=O)Nc3ccc(F)cc3)cc2CC1=O`: the cytotoxicity call is “active”. Consider `C[C@H](CO)N1C[C@H](C)[C@@H](CN(C)Cc2ccc(C(F)(F)F)cc2)OCCCC[C@H](C)Oc2ccc(NC(=O)NC3CCCCC3)cc2C1=O`, for which the cytotoxicity call is “active”. Take `C[C@H](CO)N1C[C@H](C)[C@@H](CN(C)C(=O)Nc2cccc(Cl)c2Cl)OCc2ccccc2-c2c(n(C)c3ccccc23)C1=O`: the cytotoxicity call was “active”.

Consider `O=C(C[C@@H]1CC[C@@H]2[C@H](COC[C@@H](O)CN2S(=O)(=O)c2cccc(Cl)c2)O1)NCc1ccncn1`, for which the cytotoxicity call was “inactive”. With `CC(=O)N(C)C[C@H]1Oc2cc(C#CCN(C)C)ccc2S(=O)(=O)N([C@H](C)CO)C[C@H]1C`, the cytotoxicity call is “inactive”.

In the case of `C[C@H](CO)N1C[C@H](C)[C@H](CN(C)Cc2ccc(-c3ccccc3)cc2)Oc2ccc(NS(=O)(=O)c3ccc(Cl)cc3)cc2CC1=O`, the cytotoxicity call was “inactive”.

Take `C[C@H](CO)N1C[C@H](C)[C@@H](CN(C)Cc2ccc(-c3ccccc3)cc2)Oc2ccc(NC(=O)Nc3cccc4ccccc34)cc2CC1=O`: the cytotoxicity call is “inactive”.

Regarding `COc1ccc(S(=O)(=O)N(C)C[C@H]2OCCCC[C@@H](C)Oc3ccc(NC(=O)c4ccccc4)cc3C(=O)N([C@H](C)CO)C[C@@H]2C)cc1`, the cytotoxicity call is “inactive”. Next, `C[C@@H]1CN([C@H](C)CO)C(=O)c2cc(NC(=O)Nc3cccc4ccccc34)ccc2O[C@H]1CN(C)Cc1ccc(-c2ccccc2)cc1`: “inactive”.

As for `O=C(O)[C@H]1C[C@@H](CP(=O)(O)O)CCN1`, the cytotoxicity call was “inactive”. For the compound `C[C@@H]1CN([C@H](C)CO)C(=O)Cc2cc(NC(=O)Nc3ccccc3)ccc2O[C@H]1CN(C)Cc1ccc(Cl)c(Cl)c1`, the cytotoxicity call was “active”. As for `C[C@@H]1CCCCO[C@H](CN(C)C(=O)c2ccccc2)[C@H](C)CN([C@@H](C)CO)C(=O)c2cc(NC(=O)Cc3ccccc3)ccc2O1`, the cytotoxicity call was “inactive”. Turning to `C[C@H](CO)N1C[C@H](C)[C@@H](CN(C)C(=O)Cc2ccccc2)Oc2ncc(C#CC3(O)CCCC3)cc2C1=O`, the cytotoxicity call is “inactive”. Take `C[C@@H]1CCCCO[C@@H](CN(C)C(=O)Nc2ccc3c(c2)OCO3)[C@@H](C)CN([C@H](C)CO)C(=O)c2cc(NC(=O)CCCCCC(=O)Nc3ccccc3N)ccc2O1`: the cytotoxicity call is “inactive”. For the compound `C[C@@H]1CN([C@H](C)CO)C(=O)Cc2cc(NS(=O)(=O)c3ccc(F)cc3)ccc2O[C@@H]1CN(C)Cc1ccc(Oc2ccccc2)cc1`, the cytotoxicity call was “active”. With `CCC1(O)C(=O)OCc2c1cc1n(c2=O)Cc2cc3cc(O)ccc3nc2-1` (stereo not given), the cytotoxicity call is “inactive”. For `O=C1CN(S(=O)(=O)Cc2ccccc2)C[C@H]2[C@@H](c3ccc(C#Cc4cccc(F)c4)cc3)[C@H](CO)N12`, the cytotoxicity call is “inactive”. `COCC(=O)N(C)C[C@H]1Oc2cc(C#CC(C)(C)O)ccc2S(=O)(=O)N([C@@H](C)CO)C[C@H]1C`: the cytotoxicity call is “inactive”.

Regarding `C[C@H]1CN([C@@H](C)CO)C(=O)Cc2cc(NC(=O)Nc3ccc(F)cc3)ccc2O[C@@H]1CN(C)Cc1ccc(-c2ccccc2)cc1`, the cytotoxicity call is “inactive”. In the case of `C[C@@H]1CN([C@@H](C)CO)C(=O)c2cc(NC(=O)Nc3ccc(C(F)(F)F)cc3)ccc2O[C@@H](C)CCCCO[C@@H]1CN(C)Cc1ccc2c(c1)OCO2`, the cytotoxicity call is “inactive”.

Regarding `Cc1ccc(-c2ccc3c(c2)O[C@@H](CN(C)C(=O)Nc2ccc(C(F)(F)F)cc2)[C@H](C)CN([C@H](C)CO)S3(=O)=O)cc1`, the cytotoxicity call was “active”. As for `C[C@H]1CN([C@@H](C)CO)C(=O)c2cc(NC(=O)Cc3cn(C)c4ccccc34)ccc2O[C@H]1CN(C)Cc1ccc(-c2ccccc2)cc1`, the cytotoxicity call is “inactive”. As for `C[C@H](CO)N1C[C@H](C)[C@@H](CN(C)Cc2ccc(Oc3ccccc3)cc2)Oc2ccc(NS(=O)(=O)c3ccc(F)cc3)cc2CC1=O`, the cytotoxicity call was “inactive”. With `C[C@@H]1CN([C@H](C)CO)C(=O)c2cc(NS(=O)(=O)c3ccc(Cl)cc3)ccc2O[C@@H]1CN(C)Cc1ccc(C(F)(F)F)cc1`, the cytotoxicity call was “active”. As for `COc1ccc(NC(=O)Nc2ccc3c(c2)CC(=O)N([C@@H](C)CO)C[C@@H](C)[C@@H](CN(C)Cc2ccc(Oc4ccccc4)cc2)O3)cc1`, the cytotoxicity call is “inactive”. With `C[C@@H]1CN([C@@H](C)CO)C(=O)c2cc(NC(=O)Cc3ccccc3)ccc2O[C@@H]1CN(C)C(=O)Nc1ccc(C(F)(F)F)cc1`, the cytotoxicity call is “inactive”. With `C[C@@H]1CCCCO[C@@H](CN(C)C(=O)Nc2ccc(C(F)(F)F)cc2)[C@H](C)CN([C@@H](C)CO)C(=O)c2cc(NS(=O)(=O)c3ccc(Cl)cc3)ccc2O1`, the cytotoxicity call is “inactive”. Consider `COc1ccc(NC(=O)N(C)C[C@H]2Oc3ccc(NC(=O)CCCCCC(=O)Nc4ccccc4N)cc3C(=O)N([C@@H](C)CO)C[C@@H]2C)cc1`, for which the cytotoxicity call is “inactive”. The result for `C[C@@H]1CCCCO[C@H](CN(C)S(=O)(=O)c2cccs2)[C@@H](C)CN([C@@H](C)CO)C(=O)c2cc(NC(=O)Nc3ccc(C(F)(F)F)cc3)ccc2O1` reads “active”.

With `C[C@@H]1CCCCO[C@@H](CN(C)Cc2ccc(C(F)(F)F)cc2)[C@H](C)CN([C@H](C)CO)C(=O)c2cc(NS(=O)(=O)c3ccc(F)cc3)ccc2O1`, the cytotoxicity call was “inactive”.
